Structures are written as SMILES. The panel holds about 83,000 compounds, 20% with a hit somewhere; the sample as a whole holds those more often.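 96-well plates, one dose, 48 hours. Percent growth reported; active if below 10.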 Unmarked numbers belong to inactive results. Activity calls are given as the source filed them.

For the first assay, the system named is K-562 leukemia. In words: NCI-60 one-dose screen, 48 h (100 = growth as untreated, 0 = no growth, -100 = all killed). Conditions: 10 µM unless noted.
Regarding `NC1=NC(c2cccc(Br)c2)c2sc3ccc(Cl)cc3c2N1` (stereo unspecified), the growth was 86.6%.
Still for that read-out and setting: in the case of `CCCCn1c(-c2ccc(-c3nc(-c4ccc(Cl)cc4)no3)cc2)nc(-c2ccccc2)c1-c1ccccc1` it was 58.9%; in that of `CCc1ccccc1-n1c(N)c(C#N)c(-c2ccc(Cl)cc2)c(C#N)c1=O`, 114%.
The same measure, in the same setting: for `Cc1ccc(/C=N\NC(=O)c2[nH]c3ccc(F)cc3c2-c2ccccc2)cc1` the value was 16.9%; for `COc1ccc(/C=C/c2c(C(=O)/C=C/c3ccc(C(F)(F)F)cc3)c(C)nc3ccccc23)cc1`, 8.15% (active); for `Cc1c(C(=O)/C=C/Nc2c(Cl)cc(S(N)(=O)=O)cc2Cl)sc2nc3ccccc3n12`, 105%.
Same read-out and setting: for `CC(=O)N1N=C(c2ccc(Nc3nc(Nc4ccc(F)cc4)nc(Nc4ccc(Cl)cc4)n3)cc2)CC1c1ccc(Cl)cc1` (stereo unspecified) the value was 88.1%; for `COc1ccccc1/C=C1\Oc2cc(OCCN3CCC(Cc4ccccc4)CC3)ccc2C1=O`, 27.6%.
For the compound `Cc1nc2ccccc2c(/C=C/c2ccccc2)c1C(=O)/C=C/c1ccc(C(F)(F)F)cc1`, the growth is 1.82% (active).
Still for that read-out and setting: for `Cc1[nH]c(C(=O)Nc2ccc(C(=O)N3CCNCC3)cc2OC(C)C)c(Cl)c1Cl` the value was -28.6% (active); for `CN1C(=O)N(C)C2Nn3c(s/c(=C\c4ccccc4)c3=O)=NC21` (stereo unspecified), 92.8%; for `COc1ccc([C@H]2c3cc(OC)c(OC)cc3C=C(C=O)C2CO)cc1OC` (stereo partly specified), 20.1%.
Still for that read-out and setting: for `O=c1n(Cc2ccc3ccccc3c2)ccn1Cc1ccc2ccccc2c1` the value was 106%; for `N/C(=N\c1nc2ccccc2s1)NC(=O)Nc1cccc2ccccc12`, 9.12% (active).
On the same count and under the same terms, in the case of `O=C(N=c1oc2ccccc2cc1-c1cc2ccccc2[nH]1)Nc1ccc(Cl)cc1` it was 88.8%; in that of `Fc1cc(-c2nnc3sc(-c4ccc(Cl)cc4Cl)nn23)c(Cl)cc1Cl`, 107%.
For `CSc1ccc2c(c1)c(CCN)c(C)n2Cc1ccc(Cl)c(Cl)c1`, the growth was -66.1% (active).
Still for that read-out and setting: for `OC(c1ccccc1)C(NC(Cc1ccccc1)c1ccccc1)c1ccccc1` (stereo unspecified) the value was 82.5%; for `O=C(/C=C/c1ccc([N+](=O)[O-])o1)NNC(=O)c1cc2ccccc2cc1O`, 3.48% (active).
On the same count and under the same terms, in the case of `CCCCCCCCCCCCCCCCCCOc1ccccc1CC(=O)OCC[N+](CC)(CC)CC` it was 6.67% (active).
The same measure, in the same setting: for `Cc1c(C(=O)NCCN2CCOCC2)cn2ncnc(Oc3ccc(NC(=O)Nc4ccc(Cl)c(C(F)(F)F)c4)cc3)c12` the value was 4.96% (active); for `Cc1ccc2c(n1)C(=O)C(Cl)=C(Nc1ccccc1C(C)C)C2=O`, 12%; for `Nc1cc2c(cc1Br)-c1cc(Cl)ccc1C2=O`, 93.2%.
Turning to `Cc1nn(-c2ccccc2)c2c1N=c1s/c(=C\c3ccc(C(F)(F)F)cc3)c(=O)n1CN2`, the growth was 93.1%.
Regarding `COc1ccc2c(c1)/C(=C/c1sc(=S)n(Cc3ccco3)c1O)C=N2`, the growth was 15.8%.
On to `COc1nc2ccccc2cc1-c1nc2c(cnn2-c2ccccc2)c(=O)[nH]1`, for which the growth was 16.7%.
On to `Cc1[nH]c(C(=O)Nc2ccc(C(=O)NCCN)cc2OC(C)C)c(Cl)c1Cl`, for which the growth was -19.3% (active).
Same read-out and setting: for `CC(C)c1cc(C(C)C)c(S(=O)(=O)Oc2ccc(NC(=O)c3ccc(Cl)cc3)cc2)c(C(C)C)c1` the value was 16.4%; for `CN1C(=O)CNC(=O)[C@H](NC(=O)c2nc3ccccc3cc2O)CSSC[C@H]1C(=O)NCCCc1nc2ccccc2cc1O`, 18.4%; for `O=S(=O)(Nc1ccc(-c2nc(-c3cccc(OCCN4CCOCC4)c3)c(-c3ccnc(Br)c3)[nH]2)cc1)c1ccccc1`, 3.42% (active).
Consider `COc1ccc(-c2cc3c4c(nc5ccccc5c4c2)CC(c2cc(OC)c(OC)c(OC)c2)O3)cc1` (stereo unspecified), for which the growth is 40.9%.
On the same count and under the same terms, in the case of `COc1ccc(/C=N/Nc2cc(=O)[nH]c3ccc(Cl)cc23)cc1` it was 20.9%; in that of `COc1ccc(S(=O)(=O)n2c3ccccc3n3ncc(-c4nnc(C)o4)c23)cc1`, 15.4%.
The same measure, in the same setting: in the case of `CCc1cccc2c3c(sc12)C(c1ccc(Cl)cc1)C(C#N)=C(N)O3` (stereo unspecified) it was 6.13% (active); in that of `Clc1ccc(C(/C=C/c2sc(Cl)nc2Cl)=N/Nc2cc(Cl)cc(Cl)c2)cc1`, 94.6%; in that of `NCCCNc1nc2ccccc2c2c(=O)c3cc(OC(F)(F)F)ccc3sc12`, -34.7% (active).
Take `Cc1cc(-c2cc(C)c(N)cc2C)c(C)cc1N`: the growth was 54.7%.
On the same count and under the same terms, in the case of `O=C(Nc1ccc(F)cc1F)c1cc(F)ccc1O` it was 9.5% (active).

A further assay concerns MALME-3M melanoma. The description is as above. Conditions: 10 µM unless noted.
Take `NC1=NC(c2cccc(Br)c2)c2sc3ccc(Cl)cc3c2N1` (stereo unspecified): the growth is 95.6%.
Still for that read-out and setting: for `CCCCn1c(-c2ccc(-c3nc(-c4ccc(Cl)cc4)no3)cc2)nc(-c2ccccc2)c1-c1ccccc1` the value was 92%.
With `CCc1ccccc1-n1c(N)c(C#N)c(-c2ccc(Cl)cc2)c(C#N)c1=O`, the growth was 173%.
For the compound `Cc1ccc(/C=N\NC(=O)c2[nH]c3ccc(F)cc3c2-c2ccccc2)cc1`, the growth was 15.6%.
On the same count and under the same terms, in the case of `COc1ccc(/C=C/c2c(C(=O)/C=C/c3ccc(C(F)(F)F)cc3)c(C)nc3ccccc23)cc1` it was -46.7% (active); in that of `Cc1c(C(=O)/C=C/Nc2c(Cl)cc(S(N)(=O)=O)cc2Cl)sc2nc3ccccc3n12`, 105%.
On the same count and under the same terms, in the case of `CC(=O)N1N=C(c2ccc(Nc3nc(Nc4ccc(F)cc4)nc(Nc4ccc(Cl)cc4)n3)cc2)CC1c1ccc(Cl)cc1` (stereo unspecified) it was 110%; in that of `COc1ccccc1/C=C1\Oc2cc(OCCN3CCC(Cc4ccccc4)CC3)ccc2C1=O`, 76.8%.
The same measure, in the same setting: for `Cc1nc2ccccc2c(/C=C/c2ccccc2)c1C(=O)/C=C/c1ccc(C(F)(F)F)cc1` the value was -61.4% (active).
Turning to `Cc1[nH]c(C(=O)Nc2ccc(C(=O)N3CCNCC3)cc2OC(C)C)c(Cl)c1Cl`, the growth was 72.6%.
On the same count and under the same terms, for `CN1C(=O)N(C)C2Nn3c(s/c(=C\c4ccccc4)c3=O)=NC21` (stereo unspecified) the value was 101%.
On the same count and under the same terms, in the case of `COc1ccc([C@H]2c3cc(OC)c(OC)cc3C=C(C=O)C2CO)cc1OC` (stereo partly specified) it was 68.2%.
Consider `O=c1n(Cc2ccc3ccccc3c2)ccn1Cc1ccc2ccccc2c1`, for which the growth was 91.8%.
Still for that read-out and setting: in the case of `N/C(=N\c1nc2ccccc2s1)NC(=O)Nc1cccc2ccccc12` it was 59.7%; in that of `O=C(N=c1oc2ccccc2cc1-c1cc2ccccc2[nH]1)Nc1ccc(Cl)cc1`, 99.2%; in that of `Fc1cc(-c2nnc3sc(-c4ccc(Cl)cc4Cl)nn23)c(Cl)cc1Cl`, 52.3%.
Still for that read-out and setting: for `CSc1ccc2c(c1)c(CCN)c(C)n2Cc1ccc(Cl)c(Cl)c1` the value was -75.4% (active); for `OC(c1ccccc1)C(NC(Cc1ccccc1)c1ccccc1)c1ccccc1` (stereo unspecified), 91.9%; for `O=C(/C=C/c1ccc([N+](=O)[O-])o1)NNC(=O)c1cc2ccccc2cc1O`, -36.3% (active).
Same read-out and setting: in the case of `CCCCCCCCCCCCCCCCCCOc1ccccc1CC(=O)OCC[N+](CC)(CC)CC` it was -8.97% (active).
As for `Cc1c(C(=O)NCCN2CCOCC2)cn2ncnc(Oc3ccc(NC(=O)Nc4ccc(Cl)c(C(F)(F)F)c4)cc3)c12`, the growth was -4.42% (active).
Still for that read-out and setting: for `Cc1ccc2c(n1)C(=O)C(Cl)=C(Nc1ccccc1C(C)C)C2=O` the value was 42.5%.
Still for that read-out and setting: in the case of `Nc1cc2c(cc1Br)-c1cc(Cl)ccc1C2=O` it was 107%; in that of `Cc1nn(-c2ccccc2)c2c1N=c1s/c(=C\c3ccc(C(F)(F)F)cc3)c(=O)n1CN2`, 83.1%; in that of `COc1ccc2c(c1)/C(=C/c1sc(=S)n(Cc3ccco3)c1O)C=N2`, 49.1%.
On the same count and under the same terms, for `COc1nc2ccccc2cc1-c1nc2c(cnn2-c2ccccc2)c(=O)[nH]1` the value was 75.6%; for `Cc1[nH]c(C(=O)Nc2ccc(C(=O)NCCN)cc2OC(C)C)c(Cl)c1Cl`, 63.3%.
For the compound `CC(C)c1cc(C(C)C)c(S(=O)(=O)Oc2ccc(NC(=O)c3ccc(Cl)cc3)cc2)c(C(C)C)c1`, the growth is 53.8%.
For the compound `CN1C(=O)CNC(=O)[C@H](NC(=O)c2nc3ccccc3cc2O)CSSC[C@H]1C(=O)NCCCc1nc2ccccc2cc1O`, the growth was 110%.
On the same count and under the same terms, for `O=S(=O)(Nc1ccc(-c2nc(-c3cccc(OCCN4CCOCC4)c3)c(-c3ccnc(Br)c3)[nH]2)cc1)c1ccccc1` the value was 44%; for `COc1ccc(-c2cc3c4c(nc5ccccc5c4c2)CC(c2cc(OC)c(OC)c(OC)c2)O3)cc1` (stereo unspecified), 20.8%; for `COc1ccc(/C=N/Nc2cc(=O)[nH]c3ccc(Cl)cc23)cc1`, 46%.
The same measure, in the same setting: in the case of `COc1ccc(S(=O)(=O)n2c3ccccc3n3ncc(-c4nnc(C)o4)c23)cc1` it was 66.9%.
Still for that read-out and setting: for `CCc1cccc2c3c(sc12)C(c1ccc(Cl)cc1)C(C#N)=C(N)O3` (stereo unspecified) the value was 54.6%; for `Clc1ccc(C(/C=C/c2sc(Cl)nc2Cl)=N/Nc2cc(Cl)cc(Cl)c2)cc1`, 103%.
With `NCCCNc1nc2ccccc2c2c(=O)c3cc(OC(F)(F)F)ccc3sc12`, the growth is 80.9%.
Regarding `Cc1cc(-c2cc(C)c(N)cc2C)c(C)cc1N`, the growth is 84.2%.
Same read-out and setting: for `O=C(Nc1ccc(F)cc1F)c1cc(F)ccc1O` the value was -25.7% (active).

(Values after PubChem BioAssay (NCI).)
